Screening results as filed in PubChem.
Most compounds without a hit are left out; they make up all but 3.7% or so of the library.
Wnt act: activators of Wnt/beta-catenin signaling; Wnt/beta-catenin reporter cell assay, activator, plate reader; activation, % at 9.35 µM; 300,000 tested, 1.2% active; AID 743398; in the data active means activation above about 30%, passing the limit was not always enough; inconclusive means no clear call, values can overlap the other calls;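 further: 0% = neutral control wells and 100% = positive control wells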
rRNA inh HTS: inhibits bacterial ribosomal RNA function over humanized ribosomes; E. coli WT GFP vs humanized-ribosome RFP mutants, fluorescence, 24 h; stronger effect = lower value; DMSO median 0, no signal -100; GFP signal change (wild-type ribosome), % (test concentration not listed); 350,000 tested, 1.6% active; AID 720706;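 active means significant combined selectivity score with lowered wild-type GFP, culture density cut under 30%, mutant RFP and density less affected; inactive means any of these conditions unmet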
esBAF inh: blocks esBAF chromatin remodeling in mouse ES cells; Bmi1-luciferase knock-in reporter, 24 h; 100% = twice the neutral-well signal; reporter increase, % at 12.5 µM; 350,000 tested, 2% active; AID 602393; in the data active means activation above about 40%; inconclusive means no clear call, values can overlap the other calls;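 further: 0% = median of the plate's neutral control wells and 100% = double that signal; a rise in the Bmi1 reporter signal indicates esBAF inhibition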
AF4-AF9 inh: inhibitors of human MLL-AF4/AF9 interaction; P42568; AlphaScreen, biotin-AF4 peptide binding to FLAG-AF9; inhibition, % at 10 µM; 350,000 tested, 0.47% active; AID 651704;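 active means every replicate reaching a set inhibition limit, whatever the replicate mean, cut at about 25% in these data; inconclusive means mean inhibition reaches that limit but some replicates miss it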;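 further: 0% = plate neutral control median and 100% = total signal loss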
Target sequence (P42568 whole entry, looked up): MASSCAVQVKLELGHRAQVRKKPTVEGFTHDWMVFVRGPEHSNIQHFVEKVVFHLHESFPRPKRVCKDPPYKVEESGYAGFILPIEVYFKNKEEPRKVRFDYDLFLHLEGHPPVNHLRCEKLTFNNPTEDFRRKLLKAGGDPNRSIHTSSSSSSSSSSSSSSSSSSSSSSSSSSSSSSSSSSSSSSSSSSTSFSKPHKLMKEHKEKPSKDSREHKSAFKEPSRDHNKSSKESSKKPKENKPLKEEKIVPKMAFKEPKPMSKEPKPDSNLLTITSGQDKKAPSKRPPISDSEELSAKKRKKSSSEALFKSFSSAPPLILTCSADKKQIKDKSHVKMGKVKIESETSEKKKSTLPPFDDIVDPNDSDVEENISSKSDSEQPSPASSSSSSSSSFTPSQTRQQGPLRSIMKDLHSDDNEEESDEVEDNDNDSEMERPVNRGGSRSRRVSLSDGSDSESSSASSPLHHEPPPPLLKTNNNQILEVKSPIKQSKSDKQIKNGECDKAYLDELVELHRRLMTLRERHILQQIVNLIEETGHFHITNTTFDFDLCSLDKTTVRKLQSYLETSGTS
MITF TRPM1 HTS: MITF TRPM1 promoter activation in melanoma cells; SK-MEL-5 TRPM1-promoter luciferase, 24 h; % of positive control, neutral wells = 0; activation, % at 12.5 µM; 300,000 tested, 0.75% active; AID 588334;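 active means mean activation of at least 80% with every replicate also reaching 80%; inconclusive means mean reaches 80% but some replicate falls short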;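 further: 0% = neutral control wells and 100% = parthenolide positive control wells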
Numbers without * were called inactive; ? = inconclusive; / = no result given; ! = not confirmed by another sample.

SMILES	Wnt act	rRNA inh HTS	esBAF inh	AF4-AF9 inh	MITF TRPM1 HTS
CCc1nc2ccc(C(=O)NC3CCN(C)CC3)cn2c1N(C)CCC(C)C	-3	4	-4	4	/
COC(=O)c1c(-c2ccc(Br)cc2)noc1N	4	/	56*	/	/
Cc1cc(Oc2ccc(Cl)cc2)nc(-c2ccccn2)n1	0	-33*	/	-2	/
O=C(N/N=C/c1ccc([N+](=O)[O-])o1)c1cc2c(ccc3ccccc32)o1	1	-24*	/	-1	-58
O=S1(=O)CC=C(CSc2nc3ccccc3[nH]2)C1	-2	/	6	/	/
CCC(=C(c1ccccc1)c1ccc(OCCN(C)C)cc1)c1ccccc1	-2	/	-1	3	/
CC1=C(OC(=O)c2ccccc2)C(C)(C)C(c2ccc(Br)cc2)OC1=O (configuration not stated)	/	/	-10	/	5
O=[N+]([O-])c1ccc(Cl)c2cccnc12	-1	13	/	-2	-11
Fc1ccc(-n2cnnn2)c(F)c1	-1	6	-3	-39	-12
O=C(C[C@@H]1C[C@H]2c3cc(NC(=O)C4CCOCC4)ccc3O[C@H]2[C@H](CO)O1)NCc1ccccc1	/	-1	0	-1	/
Cc1cc(C)nc(NC(=O)c2ccc(Br)cc2)n1	1	14	-1	7	6
CCCn1c2ccccc2c2cnn(CC(=O)OC)c(=O)c21	2	-4	1	0	-3
CCC(=O)N1CCC2(CC1)CN(Cc1cccc(F)c1)[C@H](CO)c1c2c2ccc(OC)cc2n1C	/	5	/	-2	/
Cc1cc(Cl)ccc1NC(=O)c1ccc2c(c1)OCO2	11	10	77*	-9	/
COc1ccc(N2CCN(C(=O)C3Cc4ccccc4CN3C(=O)c3ccccc3)CC2)cc1 (configuration not stated)	16	-2	72*	8	47
CCOc1ccc(NC(=O)c2ccccc2-c2ccccc2C(=O)O)cc1	13	-7	27	0	85*
O=C(Nc1nnc(Cc2ccc([N+](=O)[O-])cc2)s1)c1ccc2c(c1)OCO2	2	3	/	-2	17
N/C(=N\OC(=O)c1ccccc1Br)c1cccc([N+](=O)[O-])c1	43*	6	3	-1	65
O=C(NCc1ccccc1Cl)c1ccccc1CCc1ccccc1	-4	-13	/	-4	77
Cc1ccc(C(=O)CCC2CCCC2=O)cc1 (configuration not stated)	/	/	57*	/	33
CCN(CC)CCNC(=O)CCn1nc(-c2ccc(Cl)cc2)ccc1=O	2	-4	-3	-5	-12
C/C(=C\C(=S)Nc1ccccc1)Nc1cccc2ccccc12	7	/	/	/	-8
CCOC(=O)N1CCN(C(=O)c2cc3c(-c4cccc(OC)c4)nn(C)c3s2)CC1	-2	-29*	10	-5	-17
Cc1ccc(C(=O)N2c3ccccc3CC2C)o1 (configuration not stated)	13	-13	10	-1	51
Cc1coc2c(C)c3oc(=O)c(CCC(=O)NCc4ccccn4)c(C)c3cc12	-1	/	-9	0	2
SMILES	Wnt act	rRNA inh HTS	esBAF inh	AF4-AF9 inh	MITF TRPM1 HTS
CC(=O)Nc1ccc(NC(=O)C(C)c2cccc(C(=O)c3ccccc3)c2)cc1 (configuration not stated)	1	/	/	/	9
Cc1noc(C)c1NC(=O)Nc1ccc2c(c1)C(=O)N([C@@H](C)CO)C[C@H](C)[C@@H](CN(C)Cc1ccc(Cl)c(Cl)c1)OCCCC[C@@H](C)O2	/	-2	-3	7	/
Cc1ccccc1-c1ccc([C@H]2[C@H](CO)N3C(=O)CN(S(C)(=O)=O)C[C@@H]23)cc1	/	2	/	-2	/
C#CCOCCOCCOCCNc1nc(N2CCN(C(=O)CCCCCCCCCCNC(=O)[C@H](CCCCN)n3cc(CCO)nn3)CC2)nc(N2CCN(C(=O)CCCCCCCCCCNC(=O)[C@H](CCCCN)n3cc(CCCC(=O)O)nn3)CC2)n1	-3	-40*	1	55*	-4
O=C(COc1ccccc1F)N/N=C1\CCCc2ccccc21	33*	-3	61*	-10	71
COc1ccc(CCNS(=O)(=O)c2ccc3c(c2)NC(=O)C(C)S3)cc1OC (configuration not stated)	-2	-21	-7	0	-8
COc1cc(/C=C2/C(=N)N3C(SC)=NSC3=NC2=O)ccc1OC(=O)c1ccco1	8	12	46*	2	22
COc1ccc(CN(C)C(C)C(=O)Nc2ccc(S(=O)(=O)N3CCCCC3)cc2)cc1F (configuration not stated)	34*	-15	24	2	-3
O=C(COc1ccccc1F)NNC(=O)c1cccc(-n2cccc2)c1	3	-44*	-3	-5	-6
C[C@H]1CN([C@@H](C)CO)S(=O)(=O)c2ccc(C3=CCCCC3)cc2O[C@@H]1CN(C)Cc1ccccn1	/	-41	-4	18	/
O=C(/C=C/c1ccccc1)Nc1ccc(N2CCCCC2)cc1	0	0	62*	7	33
COC(=O)c1cccc(-n2c(C)cc(/C=C3\SC(=O)NC3=O)c2C)c1	-3	-5	45*	1	/
Cc1ccc(/C=N/NC(=O)c2cccc(S(=O)(=O)Nc3cccc(Cl)c3)c2)o1	-2	-21*	/	0	/
COC(=O)[C@@]1(Cc2ccccc2)[C@H]2C(=O)N(C)C(=O)[C@H]2[C@H]2CN=C(SCc3ccc(C#N)cc3)N21	-2	-21*	-8	4	11
CC(C)OCC(O)Cn1c(N2CCCC2)nc2c1c(=O)n(C)c(=O)n2C (configuration not stated)	-1	0	-2	-1	/
Cc1ccc(S(=O)(=O)Nc2cccc3c2O[C@@H](CN(C)C(=O)Nc2ccc4c(c2)OCO4)[C@H](C)CN([C@@H](C)CO)C3=O)cc1	1	-2	60*!	1	-1
CN(C)CCN(Cc1ccco1)C(=O)c1cc2c(Cl)nc3ccccc3c2s1	0	-33*	/	15	12
CCCCNC(=S)NNC(=O)c1csc(C)c1C	/	/	/	/	18
CCn1c(SCC(=O)Nc2ccc(NC(=O)c3cccs3)cc2)nnc1-c1cccnc1	/	/	-7	/	2
Brc1ccc(COc2cccc3cccnc23)cc1	12	-37	71*	-1	/
Cc1cc(/C=N/NC(=O)c2ccccc2F)c(C)n1-c1ccccc1	52*	-7	/	9	97*
O=[N+]([O-])c1cccc(-c2ccc(SCc3ccccn3)nn2)c1	-1	-2	42*	2	75
COc1ccc(N2CC(C)Cn3c2nc2c3c(=O)n(CCN3CCOCC3)c(=O)n2C)cc1 (configuration not stated)	/	/	-2	/	2
Cc1cc(C)n(CC(C)NC(=O)c2cc(COc3c(F)cccc3F)on2)n1 (configuration not stated)	-2	-13	/	-3	-4
O=C1CNC(=S)N1CCOc1ccccc1	-1	5	/	-2	/
SMILES	Wnt act	rRNA inh HTS	esBAF inh	AF4-AF9 inh	MITF TRPM1 HTS
COc1ccc(NC(=O)c2ccccc2NC(=O)COc2ccccc2)cc1	/	/	/	/	17
O=C(COC(=O)Cn1cnc2ccccc21)Nc1ccc2c(c1)C(=O)c1ccccc1C2=O	59*	-13	/	2	27
c1ccc2c(C3=NNC(=NC4CCCCC4)SC3)c[nH]c2c1	15	-34*	/	2	4
CC(=O)N(C)C[C@@H]1Oc2cc(C#Cc3ccccc3F)ccc2S(=O)(=O)N([C@H](C)CO)C[C@@H]1C	/	5	4	-1	/
CCOc1ccc(NC(=O)c2ccccc2O)cc1	/	/	26	/	82*
CCC(=O)N1CCn2c1nc1ccccc12	1	17	3	8	0
CC(C)NC(=O)Nc1cccc2c1O[C@@H](CN(C)S(=O)(=O)c1cn(C)cn1)[C@@H](C)CN([C@H](C)CO)C2=O	/	3	-1	-2	/
CCOC(=O)c1cc(OC(=O)c2cccs2)n(-c2ccccc2)n1	-1	-18*	/	6	-1
O=C(COc1ccc(Br)cc1Br)NC(=O)NC1CCCC1	12	-32	/	-3	104*
